{"source": "ChEMBL document CHEMBL1157539", "about": "“Thousands of chemical starting points for antimalarial lead identification” (Nature, 2010)", "note": "Several values for one entry are separate records, joined by “and”; a condition that tells them apart may be missing. Identical values can stand only once."}
{"system": "Plasmodium falciparum", "test": "GSK_TCMDC: Inhibition of Plasmodium falciparum Dd2 in whole red blood cells, using parasite LDH activity as an index of growth. Test compounds present at 2uM", "format": "functional"}
{"molecule": "O=C(/C=C/c1ccc(Cl)cc1)NC1CCC(CN2CCC(c3c[nH]c4ccccc34)CC2)CC1", "note": "(centres undefined)", "Inhibition": "90% and 67%"}
{"molecule": "O=P(O)(O)Oc1c(Br)cc(Br)cc1-c1cc(Br)cc(Br)c1O", "note": "[BROMOFENOFOS]", "Inhibition": "0%"}
{"molecule": "O=C(/C=C/c1ccc(Cl)c(Cl)c1)NC1CCC(N2CCC(c3c[nH]c4ccc(O)cc34)CC2)CC1", "note": "(centres undefined)", "Inhibition": "16%"}
{"molecule": "Oc1ccc(Cl)cc1CN1CCC(CCOC(c2ccccc2)c2ccc(Cl)cc2)CC1", "note": "(centres undefined)", "Inhibition": "100%"}
{"molecule": "O=C(NC1CCC(CN2CCC(c3c[nH]c4ccccc34)CC2)CC1)c1cc(-c2cccc(Cl)c2)n(-c2ccc(Cl)cc2Cl)n1", "note": "(centres undefined)", "Inhibition": "25%"}
{"molecule": "CCCCCC(C)C(C)c1cc(O)c2c(c1)OC1(C(C)C)CC(O)C(C)C2C1", "note": "(centres undefined)", "Inhibition": "87%"}
{"molecule": "CC(=O)Nc1ccc(OCCN(CC(F)(F)F)c2ccc(C#N)cc2C(F)(F)F)cc1", "Inhibition": "83%"}
{"molecule": "COc1ccc(F)cc1-c1csc(N(c2ccc(F)cc2)C2CCNCC2)n1.O=C(O)C(F)(F)F", "Inhibition": "0%"}
{"molecule": "CC[C@H]1CN2CC[C@H]1C[C@H]2[C@H](O)c1cc(-c2ccc(Cl)c(Cl)c2)nc2ccc(OC)cc12.Cl", "Inhibition": "99%"}
{"molecule": "COCCNCc1cccc(-c2cccc(CN(C(=O)Nc3ccccc3)C3CCN(Cc4ccccc4)CC3)c2)c1.O=C(O)C(F)(F)F", "Inhibition": "65%"}
{"molecule": "CN1CCC(O)(c2ccc(Br)cc2)C(C(O)c2ccc(Br)cc2)C1.CS(=O)(=O)O", "note": "(centres undefined)", "Inhibition": "99%"}
{"molecule": "CN1CCC(N(C)c2nccc(N3CCN(Cc4cncn4Cc4ccccc4)CC3)n2)CC1", "Inhibition": "100%"}
{"molecule": "COC(C(=O)OCCC1CCCN1C)(c1ccccc1)C1CCCCC1", "note": "(centres undefined)", "Inhibition": "5%"}
{"molecule": "OC(CNCc1ccccc1OC(F)F)c1cccc(C(F)(F)F)c1", "note": "(centres undefined)", "Inhibition": "52%"}
{"molecule": "COC(=O)c1ccc(CC(C)NCC(O)c2cc(Cl)c(N)c(Cl)c2)cc1", "note": "(centres undefined)", "Inhibition": "66%"}
{"molecule": "O=C(NC1CCC(CN2CCC(c3c[nH]c4ccccc34)CC2)CC1)NC12CC3CC(CC(C3)C1)C2", "note": "(centres undefined)", "Inhibition": "46%"}
{"molecule": "CC[C@H]1CN2CC[C@H]1C[C@H]2[C@H](O)c1cc(-c2ccccc2C(F)(F)F)nc2ccc(OC)cc12.Cl", "Inhibition": "99%"}
{"molecule": "O=C1Nc2cccc3c2C1(CCCCCN1CC=C(c2c[nH]c4ccccc24)CC1)CCC3", "note": "(centres undefined)", "Inhibition": "89%"}
{"molecule": "COc1ccc2[nH]cc(C3CC4CCC(C3)N4CCC3CCN(C(=O)/C=C/c4ccc(Cl)c(Cl)c4)CC3)c2c1", "note": "(centres undefined)", "Inhibition": "80%"}
{"molecule": "CC[C@H]1CN2CC[C@H]1C[C@H]2[C@H](O)c1cc(-c2ccccc2F)nc2ccc(OC)cc12.Cl", "Inhibition": "98%"}
{"molecule": "CC(C)CNCc1cccc(-c2cccc(CN(C(=O)NC3CCCCC3)C3CCN(Cc4ccccc4)CC3)c2)c1.O=C(O)C(F)(F)F", "Inhibition": "87%"}
{"molecule": "COCC(=O)N(Cc1cccc(-c2ccc(CNCCc3ccccc3)cc2)c1)C1CCN(Cc2ccccc2)CC1.O=C(O)C(F)(F)F", "Inhibition": "45%"}
{"molecule": "COC(=O)/C=C/c1ccc(CC(C)NCC(O)c2cccc(Cl)c2)cc1", "note": "(centres undefined)", "Inhibition": "73%"}
{"molecule": "O=C(NC1CCN(CC2(c3ccc(Cl)cc3)CCC2)CC1)c1cc[nH]n1", "Inhibition": "43%"}
{"molecule": "O=C(NC1CCC(CN2CCC(c3c[nH]c4ccccc34)CC2)CC1)[C@H]1Cc2ccccc2CN1", "note": "(some centres undefined)", "Inhibition": "35%"}
{"molecule": "CCOc1ccc2nccc([C@@H](O)[C@@H]3C[C@@H]4CCN3C[C@@H]4CC)c2c1", "note": "[ETHYLHYDROCUPREINE]", "Inhibition": "51%"}
{"molecule": "CNCCCCCCOc1ccc(CC(C)NCC(O)c2cccc(C(F)(F)F)c2)cc1.Cl", "note": "(centres undefined)", "Inhibition": "79%"}
{"molecule": "Cn1cc(CN2CCC(CCOC(c3ccccc3)c3ccccc3)CC2)cn1", "Inhibition": "100%"}
{"molecule": "COc1cccc(C(=O)C2CC2CN2CC=C(c3c[nH]c4ccc(OC)nc34)CC2)c1", "note": "(centres undefined)", "Inhibition": "89%"}
{"molecule": "CC(=O)Nc1ccc2[nH]cc(C3CCN(CC4CCN(C(=O)/C=C/c5ccc(Cl)c(Cl)c5)CC4)CC3)c2c1", "Inhibition": "41%"}
{"molecule": "O=C(NC1CCC(CN2CCC(c3c[nH]c4ccccc34)CC2)CC1)c1ccc(-c2ccccc2[N+](=O)[O-])o1", "note": "(centres undefined)", "Inhibition": "34%"}
{"molecule": "CC[C@H]1CN2CC[C@H]1C[C@H]2[C@H](O)c1cc(N2CCCC(C(=O)N(CC)CC)C2)nc2ccc(OC)cc12", "note": "(some centres undefined)", "Inhibition": "99%"}
{"molecule": "Cc1csc(-c2ccc3[nH]cc(C4=CCN(C)CC4)c3c2)n1", "Inhibition": "78%"}
{"molecule": "Cc1ccc(CC(C)NCC(O)c2cccc(C(F)(F)F)c2)cc1F.Cl", "note": "(centres undefined)", "Inhibition": "91%"}
{"molecule": "CN(C(=O)OCc1ccccc1)C1CCC(CCN2CCC3(CC2)C(=O)NCN3c2cccc(C(F)(F)F)c2)(c2ccccc2)CC1", "note": "(centres undefined)", "Inhibition": "72%"}
{"molecule": "Cc1cc2cc(CNCCc3ccccc3Br)ccc2nc1N.Cl", "Inhibition": "91%"}
{"molecule": "C=C[C@H]1CN2CC[C@H]1C[C@H]2[C@H](O)c1cc(/C=C/c2ccc(F)cc2)nc2ccc(OC)cc12.Cl", "Inhibition": "99%"}
{"molecule": "CC[C@H]1CN2CC[C@@H]1C[C@H]2[C@H](O)c1cc(-c2c(C)noc2C)nc2ccc(OC)cc12.Cl", "Inhibition": "98%"}
{"molecule": "CC(Cc1ccc(NC(=O)CCCc2ccccc2)cc1)NCCc1cccc(Cl)c1.Cl", "note": "(centres undefined)", "Inhibition": "3%"}
